# Assay results taken from PubChem BioAssay AID818 (SRMLSC, 2007).
# Hit rate of the full screen: of about 140,000 compounds, about 2,100 (1.5%) were called active.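 The calls were made as follows: active = viability at or under a set limit, the compound median less 4 SD (cut at about 6% in these data); inactive = the rest.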 The sample as a whole holds a higher share of actives than the screen did.
# Test: primary screen for suppressors of beta-catenin knockout HCT116 cell growth, colon tumor, human (AID 818);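 also: 0% = Hyamine 1622 control at 20 µM and 100% = untreated cell control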
# Conditions: CellTiter-Glo, 60 h, at 10 µM, stronger effect = lower value
row,SMILES,viability
1,Cc1cc(C(=O)NNC(=S)NC(C)c2ccccc2)cs1 (stereo unspecified),88.5% (inactive)
2,Cc1ccc(NC(=O)COC(=O)CCc2nc3ccccc3n2-c2ccccc2)c(C)c1,79.9% (inactive)
3,CC1=CC(C)(C)Nc2ccc(OC(=O)C(Cc3ccccc3)N3C(=O)C4CCCCC4C3=O)cc21 (stereo unspecified),44.7% (inactive)
4,O=C(/C=C/c1ccccc1)c1ccoc1,10.1% (inactive)
5,O=C1/C(=C\c2ccccc2Cl)SC(=S)N1CCC(=O)N1CCCc2ccccc21,4.79% (active)
6,CC1(c2ccccc2)CC(C)(C)N(C(=O)c2cc([N+](=O)[O-])cc([N+](=O)[O-])c2)c2ccccc21 (stereo unspecified),69% (inactive)
7,CN(C)C(=O)c1ccc2c(c1)C1C3CCC(C3)C1C(c1ccccc1)N2 (stereo unspecified),83.3% (inactive)
8,CC(=O)Nc1ccc(SCC(=O)Nc2ccccc2Oc2ccccc2)cc1,86.2% (inactive)
9,Cc1[nH]c(=O)c(C(=O)/C=C/c2ccccc2)c2c1CCCC2,2.53% (active)
10,O=C(c1cccc2ccccc12)N1CCN(c2ccccc2F)CC1,83.3% (inactive)
11,O=C(NCc1ccccc1Cl)C1CCC(CNc2c(N3CCCCC3)c(=O)c2=O)CC1 (stereo unspecified),98.7% (inactive)
12,CCCCOc1ccc(C(=O)NN2CCN(C)CC2)cc1,87.1% (inactive)
13,CCC(C(=O)OCCN(CC)CC)c1ccccc1 (stereo unspecified),106% (inactive)
14,COc1ccc(C(CCNCc2ccccc2F)c2ccc(F)cc2)cc1 (stereo unspecified),9.17% (inactive)
15,N#C/C(=C(/O)COc1cccc2ccccc12)c1nc2ccccc2[nH]1,79.3% (inactive)
16,NC(=O)c1ccccc1N=Cc1ccc2ccccc2c1,35.3% (inactive)
17,COc1ccc(C2COC(=O)C2=N)c(NC(=O)c2ccccc2)c1 (stereo unspecified),79.1% (inactive)
18,O=C(c1ccc(CSc2ccccc2)cc1)N1CCCCCC1,65.2% (inactive)
19,Nc1nc(SCC(=O)NNc2c(Cl)cc(Cl)cc2Cl)n[nH]1,98.6% (inactive)
20,C/C(=N\Nc1ccc([N+](=O)[O-])cc1)c1ccc(-n2nncc2C(C)(C)C)cc1,97.1% (inactive)
21,CCc1ccc2c(c1)C1(NN=C(c3ccccc3)S1)C(=O)N2 (stereo unspecified),4.17% (active)
22,O=C(Nc1ccccc1F)c1ccccc1-c1ccc(C(F)(F)F)cc1,77.4% (inactive)
23,Cc1coc2c(O)cc3c(c12)OC1(N2CCCCC2)C(=O)NCCCC31 (stereo unspecified),2.34% (active)
24,O=[N+]([O-])c1ccc(C=Nc2ccc(Cl)cc2Cl)s1,3.51% (active)

row,SMILES,viability
1,Cc1ccc(SCCC(=O)NC(C(C)C)C(C)C)cc1,89.2% (inactive)
2,Cc1cc(C)cc(C(=O)NC(=S)Nc2ccc3[nH]c(=O)[nH]c3c2)c1,95.8% (inactive)
3,C/C(=N\N1CCN(Cc2ccc(C)cc2)CC1)c1ccco1,99.1% (inactive)
4,O=C(/C=C/NCc1ccc(F)cc1)c1ccccc1,87.5% (inactive)
5,CCCCc1nc(NCCN)c(C#N)c2c1CSC(C)(C)C2,1.71% (active)
6,COc1ccc(CC(=O)N/N=C(\C)c2ccccn2)cc1,3.98% (active)
7,Cn1cc(/C=C/c2nc3ccccc3c(=O)n2-c2cccc([N+](=O)[O-])c2)c2ccccc21,66.3% (inactive)
8,CCOC(=O)c1c(C)[nH]c2c1-c1ccccc1C(=O)C2=O,1.06% (active)
9,O=C(COC(=O)Cc1ccc(Br)cc1)Nc1c(F)c(F)c(F)c(F)c1F,94.5% (inactive)
10,O=C(c1c(Cl)nc2sccn12)N1CCCc2ccccc21,91.5% (inactive)
11,c1ccc2cc3c(NCCN4CCOCC4)ccnc3cc2c1,2.37% (active)
12,CCc1ccc(NC2Nc3cc(C)nn3S2)cc1 (stereo unspecified),95.4% (inactive)
13,COc1cc(/C=C2\SC(=S)N(Nc3ncc(C(F)(F)F)cc3Cl)C2=O)cc(OC)c1OC,109% (inactive)
14,Cc1cc(/C=C2\SC(=Nc3ccc(N4CCOCC4)cc3)N(C)C2=O)c(C)n1-c1cccnc1,54.8% (inactive)
15,Cc1ccc(O)c(-c2cc(C(=O)Nc3c(C)n(C)n(-c4ccccc4)c3=O)[nH]n2)c1,80.2% (inactive)
16,CSCCC(Nc1ccc(S(=O)(=O)N2CCOCC2)cc1[N+](=O)[O-])C(=O)OCC(=O)N(C(C)C)C(C)C (stereo unspecified),92.2% (inactive)
17,CC(=O)NS(=O)(=O)c1ccc(NC(=O)C2C3C=CC(C3)C2C(=O)O)cc1 (stereo unspecified),98.2% (inactive)
18,CCOC(=O)C1=C(C)N=c2s/c(=C\C(=O)OC)c(=O)n2C1c1ccc(OC)cc1 (stereo unspecified),98.8% (inactive)
19,Cc1ccc(-c2nc(-c3cccnc3)sc2CC(=O)Nc2ccc(C)c(Cl)c2)cc1,58.3% (inactive)
20,CCC(CC)C(=O)N1CCN(c2cccc(C)c2C)CC1,43.6% (inactive)
21,Cc1ccc(-n2c(SCC(=O)N/N=C/C=C/c3ccccc3[N+](=O)[O-])nc3ccccc3c2=O)cc1,83.5% (inactive)
22,Cc1ccc(NC(=O)c2oc(=O)c3ccccc3c2-c2ccccc2)c(C)c1,38.7% (inactive)
23,COc1cc2c(cc1O)[C@H](Cc1ccc(Oc3cc(C[C@@H]4NCCc5cc(OC)c(O)cc54)ccc3O)cc1)NCC2,55% (inactive)
24,Oc1ccc(Cl)cc1/C=N/c1nc2ccccc2[nH]1,89.3% (inactive)

row,SMILES,viability
1,NS(=O)(=O)c1ccc(NC(=O)COC(=O)C2(c3ccc(F)cc3)CCCC2)cc1,82.7% (inactive)
2,Cc1cc(C)c2c3c(sc2n1)C(c1ccccc1)C(C#N)=C(N)O3 (stereo unspecified),21.1% (inactive)
3,O=C(O)c1cnn2c(C(F)(F)F)cc(-c3ccccc3)nc12,96.5% (inactive)
4,CC(CC(=O)Nc1cc(C(F)(F)F)ccc1Cl)c1ccccc1 (stereo unspecified),61.2% (inactive)
5,COC(=O)C(NC(=O)c1ccc(OC)cc1)(Nc1ncc(S(=O)(=O)c2ccc([N+](=O)[O-])cc2)s1)C(F)(F)F (stereo unspecified),77.8% (inactive)
6,CN(C)CCCn1c(N)c(C#N)c2nc(C#N)c(C#N)nc21,5.78% (active)
7,Cc1cccc(OCC(=O)NC(=S)Nc2ccccc2N2CCOCC2)c1,98.4% (inactive)
8,CCOc1ccc(NC(=O)CN2CCN(CC(=O)Nc3ccc(OC)cc3)CC2)cc1,85.4% (inactive)
9,CCn1c(SCc2ccc(C)cc2)nnc1-c1nn(-c2ccccc2)ccc1=O,103% (inactive)
10,N#Cc1c(N)n(CCOC(=O)c2ccc(Cl)cc2)c2nc3ccccc3nc12,84.2% (inactive)
11,CCC(C)(C(=O)Nc1ccccc1C)N(C(=O)CNC(C)=O)c1ccc(C)cc1 (stereo unspecified),92.2% (inactive)
12,CCOc1ccc(NC(=O)CCC(=O)n2nc(C)cc2C)cc1,96.2% (inactive)
13,O=C(/C(=C/c1cccc(Cl)c1)c1nc2ccccc2[nH]1)c1ccccc1,1.3% (active)
14,COc1ccccc1N1CCN(C(=O)CN(Cc2ccc(Cl)cc2)S(C)(=O)=O)CC1,68.4% (inactive)
15,CCC1C(=O)c2ccccc2N(C)C1=O (stereo unspecified),88.1% (inactive)
16,Cc1ccc(/C=N/NC(=O)C2=NNC(c3ccccc3)(c3ccccc3)C2)c(O)c1,4.68% (active)
17,Cc1[nH]n(-c2ccc(Cl)cc2)c(=O)c1/C=N/n1c(C)nc2ccccc2c1=O,22.4% (inactive)
18,O=C(CSc1nc2ccccc2[nH]1)c1cccs1,78.2% (inactive)
19,O=C(NC1CCN(Cc2ccccc2)CC1)c1c(F)cccc1F,93.9% (inactive)
20,COc1ccc(OC)c(-c2c(=O)n(OCc3ccccc3Br)c3ccccc3[n+]2[O-])c1,74.9% (inactive)
21,COC(=O)CN1C(=O)C(O)=C(C(C)=O)C1c1ccc([N+](=O)[O-])cc1 (stereo unspecified),86.9% (inactive)
22,CCc1nnc(NC(=O)/C=C/c2ccc(C)o2)s1,97.8% (inactive)
23,COc1ccc(CC(=O)Nc2ccc(-c3nnc(-c4ccc(C)cc4)o3)cc2)cc1,5.04% (active)
24,Cc1ccc2[nH]c(=O)c(CC=C(Cl)Cl)c(C)c2c1,88.7% (inactive)

row,SMILES,viability
1,N#CCSc1nc2ccccc2c(=O)n1-c1ccccc1,101% (inactive)
2,Cc1ccc(Cl)cc1N1CCN(C(=O)c2cccc3c(=O)c(C)c(-c4ccccc4)oc23)CC1,1.34% (active)
3,CCCOc1ccc(C(=O)C(CCC(CNCC)C(=O)c2ccc(OCCC)cc2)CNCC)cc1 (stereo unspecified),0.87% (active)
4,C/C(O)=C\c1nc(=O)c2c(C)cc(C)nc2n1-c1ccccc1,2.41% (active)
5,COc1ccc(CCN(C(=O)COc2ccccc2)c2nc(-c3ccccc3)cs2)cc1OC,77.2% (inactive)
6,CN1CCN(C(=O)/C(=C\c2cccs2)NC(=O)c2cccs2)CC1,90.3% (inactive)
7,Cc1cccc(NC(=O)NC(=S)NC(=O)c2ccccc2)c1,102% (inactive)
8,COc1cc(OC)nc(N/N=C(\c2ccccc2)c2ccncc2)n1,63.6% (inactive)
9,CCOC(=O)c1cnc(-n2nc(C)cc2C)nc1-n1nc(C)cc1C,103% (inactive)
10,COc1ccc(C(CC(=O)O)NC(=O)Cc2ccccc2)cc1 (stereo unspecified),96.5% (inactive)
11,Fc1ccccc1/C=C1\CCCC2=C1Nc1ncnn1C2c1ccccc1F (stereo unspecified),4.91% (active)
12,COc1ccc(/C=C(/CC(=O)Nc2ccc(C)cc2)c2nc3ccccc3s2)cc1,73% (inactive)
13,CC(=O)Nc1cccc(/C(C)=N/NC(=O)c2c(-c3ccccc3Cl)noc2C)c1,54.6% (inactive)
14,CC(NC(=O)C(=O)NN=C1CCC(C(C)(C)C)CC1)c1ccccc1 (stereo unspecified),98.5% (inactive)
15,CNC(=O)/C(C#N)=C/c1c(F)cccc1Cl,74.3% (inactive)
16,CCOC(=O)CN(Cc1ccc(OC)c(OC)c1)S(=O)(=O)c1ccc(OC)cc1,91.4% (inactive)
17,CCN(CC)S(=O)(=O)c1cccc(C(=O)Nc2ccccc2)c1,80.8% (inactive)
18,O=C(Nc1cn(-c2ccccc2)nc1-c1ccccc1)c1ccccc1,82% (inactive)
19,CC(=O)Nc1ccc(NC(=O)C(C)OC(=O)c2ccccc2C(=O)c2ccc(Cl)c([N+](=O)[O-])c2)cc1 (stereo unspecified),8.71% (inactive)
20,CCOC(=O)C1=C(C)NC(=S)NC1c1cccs1 (stereo unspecified),84.5% (inactive)
21,O=C(c1ccc(S(=O)(=O)c2ccccc2)cc1)N1CCCCCC1,93.2% (inactive)
22,O=C(NC(Nc1nc2ccc([N+](=O)[O-])cc2s1)(C(F)(F)F)C(F)(F)F)c1ccccc1,1.34% (active)
23,Fc1ccc2[nH]c3c(N4CCSCC4)ncnc3c2c1,5.04% (active)
24,CCOc1ncccc1C(=O)N(CC)CC(=O)Nc1ccc(NC(C)=O)cc1,104% (inactive)
